The text below walks through data of PubChem BioAssay (NCI).

What all share (assay): NCI-60 one-dose screen, 48 h (100 = growth as untreated, 0 = no growth, -100 = all killed)
Common to all, as to conditions: 10 µM unless noted

Assay [1] relates to HCT-15 colon.
The test system of assay [2] is HT29 colon.
In assay [3] the test system is SNB-75 CNS.
For assay [4], the system named is SNB-19 CNS.
For assay [5], the system named is U251 CNS.
Assay [6] has as its system PC-3 prostate.
The subject of assay [7] is SK-MEL-5 melanoma.
The test system of assay [8] is UACC-62 melanoma.
Assay [9] deals with LOX IMVI melanoma.
Assay [10] has as its system SK-MEL-28 melanoma.
The subject of assay [11] is EKVX NSCLC.
Assay [12] deals with SN12C renal.
In assay [13] the test system is UO-31 renal.
Assay [14] concerns TK-10 renal.
In assay [15] the test system is ACHN renal.
In assay [16] the test system is CAKI-1 renal.
Assay [17] has as its system A498 renal.
The subject of assay [18] is CCRF-CEM leukemia.
Assay [19] relates to MOLT-4 leukemia.

This is part of a sample that, as a whole, favours compounds with a hit. Of some 83,000 tested, about 20% had one in any assay.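 Single-dose data. Exposure time 48 hours. Values below 10 considered active.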 Values without a mark were called inactive. The source made the active and inactive calls.

For `CNC(=O)c1cnc(C)nc1-c1cc(C(C)(C)C)c(O)c(C(C)(C)C)c1`, the growth in assay [1] is 103%; in assay [2], 106%; in assay [3], 67.6%; in assay [4], 87.2%; in assay [5] it was 97.1%; in assay [6], 89.3%. Moreover, the growth in [7] is 92.1%; in assay [8], 90.7%; in assay [9], 110%; in [10], 107%; in assay [11] it was 92.6%; in assay [12], 100%. Also, the growth was 94.6% in [13]; 101% in assay [14]; 101% in assay [15]; 96.8% in assay [16]; 112% in assay [17]; 106% in assay [18]. The growth in [19] is 95.7%.

For `COc1cc(CCc2cc(NC(=O)c3ccc(N4C[C@@H](C)N[C@@H](C)C4)cc3)n[nH]2)cc(OC)c1`, the growth in [1] was 53.5%; in assay [2], 4.25% (active); in assay [3] it was 6.83% (active); in [4], 83.4%; in [5] it was 45.2%; in assay [6], 47.2%. In addition, the growth in assay [7] was 17.3%; in [8], 45.4%; in [9] it was -30.9% (active); in [10] it was 35.7%; in [11], 84.7%; in assay [12] it was 31.1%. The growth in [13] is 9.25% (active); in assay [14], 57.6%; in assay [15] it was 39.5%; in [16], 20.4%; in assay [17], -1.03% (active); in assay [18], 29.6%. Also, in assay [19], the growth was 10.6%.

In the case of `O=C(Nc1ccc(-c2ccnc(Nc3ccc(N4CCOCC4)cc3)n2)cc1)[C@@H]1CCCN1`, the growth in assay [1] was 23.3%; in assay [2], 18.6%; in [3], -1.55% (active); in assay [4], 83.4%; in assay [5], 51.4%; in assay [6], 61.2%. The growth was 49.2% in assay [7]; 68.5% in assay [8]; 30.4% in assay [9]; 54.5% in assay [10]; 71.7% in assay [11]; 45.6% in assay [12]. For the same molecule, the growth in [13] is 26.5%; in [14] it was 71.6%; in assay [15], 44.1%; in [16] it was 29.9%; in assay [17], 26.2%; in [18] it was 28.1%. In addition, the growth in [19] is 21.7%.

Take `CCCCCc1ccc(C)cc1OC(=O)CCl`: the growth in assay [1] is 110%; in assay [2] it was 100%; in [3], 90%; in assay [4] it was 105%; in assay [5] it was 101%; in assay [6], 88.4%. In addition, the growth in [7] is 103%; in assay [8], 113%; in [9] it was 106%; in assay [10], 113%; in assay [11], 117%; in assay [12], 110%. For the same molecule, the growth in [13] is 66.9%; in assay [14] it was 105%; in assay [15], 105%; in assay [16], 91.7%; in assay [17], 105%; in [18] it was 102%. Moreover, the growth in assay [19] is 102%.

For `Cc1nc(NC(=O)N2CCC[C@H]2C(N)=O)sc1-c1ccnc(C(C)(C)C(F)(F)F)c1`, the growth in assay [1] was 30.4%; in assay [2], 4.8% (active); in [3] it was 24.8%; in assay [4], 66.1%; in [5], 33.4%; in assay [6], 43.3%. The growth was 61.8% in assay [7]; 23.8% in assay [8]; 18.8% in [9]; 49.2% in assay [10]; 41.1% in assay [11]; 57.7% in assay [12]. Also, the growth is 25.1% in [13]; 13.3% in [14]; 36.9% in assay [15]; 17.8% in assay [16]; 1.67% (active) in assay [17]; 35.9% in assay [18]. Further, the growth in assay [19] was 8.66% (active).

As for `C/C(=C(/c1ccc(Cl)cc1)c1ccc(OCCN2CCCCC2)cc1)c1ccccc1`, the growth in assay [1] is 24.8%; in assay [2], 3.98% (active); in assay [3], 90.7%; in assay [4], 86.7%; in assay [5], 66.5%; in [6] it was 66.8%. Also, the growth was 62% in assay [7]; 64.9% in [8]; 59.9% in assay [9]; 91.5% in [10]; 70.7% in [11]; 77% in assay [12]. For the same molecule, the growth is 59.7% in [13]; 94.1% in assay [14]; 103% in assay [15]; 89.4% in assay [16]; 80.3% in [17]; 60.6% in assay [18]. In assay [19], the growth was 83.4%.

`CC(=O)Nc1cccc(-n2c(=O)n(C3CC3)c(=O)c3c(Nc4ccc(I)cc4F)n(C)c(=O)c(C)c32)c1`: the growth is 45.4% in assay [1]; 5.59% (active) in [2]; 43% in assay [3]; 48.3% in [4]; 39.9% in assay [5]; 63.7% in assay [6]. Further, the growth in assay [7] was 32.7%; in assay [8], -6.11% (active); in assay [9] it was 14%; in [10], -4.75% (active); in [11] it was 46%; in [12] it was 49.7%. Moreover, the growth was 12% in assay [13]; 21.8% in [14]; 42% in assay [15]; 27.1% in assay [16]; -34.4% (active) in assay [17]; 68.5% in assay [18]. Further, the growth in assay [19] was 65.5%.

In the case of `CNC(=O)c1cc(COc2nnc(Nc3ccc(Cl)cc3)c3ccoc23)ccn1`, the growth is 70.1% in assay [1]; 71% in assay [2]; -39.3% (active) in assay [3]; 19.6% in assay [4]; 15.1% in assay [5]; 34.5% in [6]. Also, the growth in assay [7] was -0.858% (active); in assay [8], 47.8%; in assay [9], 15.5%; in assay [10], 52.5%; in assay [11], 56.7%; in [12], 38.9%. Also, the growth was -3.27% (active) in assay [13]; 33% in [14]; 23.4% in [15]; 28.2% in assay [16]; 62.6% in assay [17]; 98.2% in assay [18]. The growth in [19] was 73.6%.
